Bioassay records: PubChem BioAssay, National Center for Advancing Translational Sciences (NCATS)
Resorufin autofl: qHTS Assay for Spectroscopic Profiling in Resorufin Spectral Region; Compound fluorescence, resorufin region 547/598 nm, buffer; hits give high values; actives 0.04% (n = 59,000); AID 588, 2007; max dye-equivalent concentration, M
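Intrinsic fluorescence profiled in the resorufin window (ex 547 nm, em 598 nm) after 15 min at room temperature in pH 8.0 Tris buffer (100 mM); responses normalized against a six-point resorufin standard series as dye-equivalent concentration.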
A647 fluor: qHTS Assay for Spectroscopic Profiling in A647 Spectral Region. 59,000 tested, under 10 active. Compound fluorescence, A647 channel (570/671 nm), Tris buffer. max dye-equivalent concentration, M;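 further: values scaled relative to a standard on each plate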
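Compound fluorescence was measured in 100 mM Tris buffer, pH 8.0, after 15 min at room temperature, using 570 nm excitation and 671 nm emission filters. Signal was normalized to a per-plate Alexa 647 standard curve and expressed as dye-equivalent concentration at each compound concentration.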
A488 autofl: qHTS Assay for Spectroscopic Profiling in A488 Spectral Region | compound autofluorescence, A488 spectral region, dye equivalency; Compound Type: qHTS ECL - MLSMR | max dye equivalency, M | actives 0.1% (n = 59,000) | AID 591, 2007
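Autofluorescence read at ex 480/em 540 nm after 15 min RT in 100 mM Tris pH 8.0; compound signal normalized to A488 standard series on each plate, reported as dye-equivalent concentration at each test concentration.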
Texas Red fluor: qHTS Assay for Spectroscopic Profiling in Texas Red Spectral Region | Compound fluorescence, Texas Red channel, 547/618 nm; hits give high values | max dye-equivalent concentration, M | actives 0.06% (n = 59,000) | AID 587, 2007; in the data active means max dye-equivalent concentration above about 10 nM; inconclusive means between about 1.1 nM and that limit
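Compound titrations in 100 mM Tris pH 8.0 were incubated 15 min at room temperature and read at 547 nm excitation / 618 nm emission. Texas Red six-point standard curve on each plate converted fluorescence to dye-equivalent concentration.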
Rhodamine fluor: qHTS Assay for Spectroscopic Profiling in Rhodamine Spectral Region; max dye-equivalent concentration, M; AID 594, 2007; actives 0.05% (n = 59,000); Rhodamine-region fluorescence, 547/598 nm, Tris buffer; hits give high values; in the data active means max dye-equivalent concentration above about 11 nM; inconclusive means between about 1.1 nM and that limit
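qHTS spectral profiling of compounds without any target or enzyme present, in pH 8.0 Tris buffer; plates were read after a 15-minute room-temperature incubation using the rhodamine-region filter set.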
Fluorescein autfl: qHTS Assay for Spectroscopic Profiling in Fluorescein Spectral Region | max fluorescein-equivalent concentration, M | AID 593, 2007 | Compound autofluorescence, 480/540 nm, fluorescein-equivalent; hits give high values | actives 0.91% (n = 59,000); in the data active means max fluorescein-equivalent concentration above about 10 nM; inconclusive means between about 1.1 nM and that limit
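Fluorescein stocks ranging 3 mM down to 300 nM, plus DMSO blanks, were pinned alongside compounds to build a per-plate standard curve. Buffer: 100 mM Tris, pH 8.0. Incubation 15 min, room temperature; filters 480/540 nm.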
Numbers without * were called inactive; i = inactive; ? = inconclusive; ! = not confirmed by another sample. Sampled rows, rich in hits. Any-hit rate of the full collection: about 0.95%. Unless noted, how the calls were made is not given here.

SMILES	Resorufin autofl	A647 fluor	A488 autofl	Texas Red fluor	Rhodamine fluor	Fluorescein autfl
COc1ccc(N=c2oc3cc(O)ccc3cc2C(=O)NCC2CCCO2)cc1 (stereo unspecified)	i	1.4e-09	i	i	i	i
CCOC(=O)c1ccc2[nH]cc(C(C)=O)c(=O)c2c1	i	1.1e-08	i	i	i	2.2e-08M*
CC1=CC(=O)C2=C(C)CC[C@@H]3[C@@H](OC(=O)[C@H]3C)[C@H]12	i	1e-09	i	i	i	?
CCOc1ccccc1C1C(C#N)=C(N)SC(N)=C1C#N	i	9e-09	i	i	i	1.3e-08M*
CN1CC[C@@]2(CCCN(C(=O)c3cccc(F)c3)C2)C1	i	1.8e-08	i	i	i	i
Cc1cc(-c2nnc(-c3cc4ccccc4oc3=O)o2)c(C)n1-c1ccccc1	i	1e-09	i	i	i	i
CCNc1ncc2nc(CCc3ccccc3)c(=O)n(C)c2n1	i	1e-09	i	i	i	i
CN(CCO)C(=O)c1cccc2c1-c1ccccc1C2=O	i	1.2e-08	i	i	i	i
CCOC(=O)CNC(=O)c1ccc2c(c1)OCCO2	i	1e-09	i	i	i	i
CCOC(=O)c1cnc(-n2nc(C)cc2C)nc1NC1CCCCC1	i	4.7e-08	i	i	i	?
CC(C)CN1CCCC2(CCN(C(=O)c3ccco3)CC2)C1	i	1.2e-09	i	i	i	i
COc1c2ccoc2cc2oc(=O)ccc12	i	4e-09	i	i	i	i
Cn1cnnc1Sc1nc2ccccc2nc1NS(=O)(=O)c1ccccc1	i	7e-09	i	i	i	?
COc1cc2c(cc1OC)[C@H](c1ccccc1)CN(C)CC2	i	8e-09	i	?	i	i
CCOC(=O)N1CCC(Nc2nc3ccccc3n3nnnc23)CC1	i	4e-08	i	i	i	1.1e-08M*
COc1cccc(-c2cncnc2NCc2cccnc2)c1	i	5.7e-09	i	i	i	?
COc1cc2nc(N3CC=[N+](C(=O)c4ccco4)CC3)nc(N)c2cc1OC	i	5.4e-09	i	i	i	i
O=S(=O)(Nc1nc2ccccc2[nH]1)c1ccc(Cl)cc1	i	5.8e-08	i	i	i	i
COc1ccc2c(OC)c3ccoc3nc2c1OC	i	1e-09	i	?	i	1e-08M*!
CCOC(=O)c1c(C)oc2ccc(O)c(CN(C)C)c12	i	1.7e-08	i	i	i	?
COc1ccc2cc(C(c3nnnn3CCc3ccccc3)N3CCC(O)CC3)c(=O)[nH]c2c1 (stereo unspecified)	1.3e-08M*	1.2e-09	i	4.1e-08M*	2.4e-08M*	1.4e-08M*
CCN(CC)CCCn1c(=S)[nH]c2ccccc2c1=O	i	1.5e-09	i	i	i	i
CCOC(=O)c1cc2c(=O)n3ccccc3nc2n(Cc2ccc(Cl)cc2)c1=N	i	1e-09	2.6e-08M*	i	i	3.4e-07M*
Cc1sccc1C1C(C#N)=C(N)SC(N)=C1C#N	i	2.7e-08	i	i	i	1.2e-08M*
O=C1c2ccccc2-c2onc3ccc(NCc4ccco4)c1c23	1.7e-08M*	1.1e-08	5.4e-08M*	1.8e-08M*	2e-08M*	1.2e-06M*
CC(C)=C[C@H]1[C@@H](COC(=O)c2ccccc2Cl)C1(C)C	i	2.1e-08	i	i	i	i
N=c1c(C(=O)NCc2ccco2)cc2c(=O)n3ccccc3nc2n1Cc1ccccc1	i	3.4e-08	i	i	i	1.9e-08M*
COc1cccc(OC)c1OCCNC[C@@H]1CSc2ccccc2O1	i	1.2e-08	i	i	i	i
CCOC(=O)CSc1nnc(N)s1	i	2.3e-09	i	?	i	?
